# Measurements from PubChem BioAssay (NCATS).
# Results filed as inconclusive are left out. A number with no mark means an inactive call. Calls of active or inactive are those of the source. The call rests on the fitted dose curve; in most records, active means well fitted inhibition curve with a large enough effect; inconclusive means small, poorly fitted or top-dose-only effect; inactive means flat fitted curve, though single readings scatter.
# Test system: CP286
# Experiment: qHTS profiling for inhibitors of Plasmodium falciparum proliferation (AID 504749); further: nearly all actives have a fitted effect of over 60% in size;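 on activity, negative = inhibition: 0% = DMSO vehicle and full inhibition = artemisinin control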
# Conditions: P. falciparum in erythrocytes, SYBR Green DNA, 72 h; series mostly up to 28.7 µM; activity, negative = inhibition: at the top concentration
# Outline: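 P. falciparum-infected erythrocytes (0.3% parasitemia, 2.5% hematocrit final) were exposed to compounds for 72 h at 37 C in 5% CO2, then lysed with SYBR Green buffer overnight at room temperature; parasite DNA fluorescence was normalized to artemisinin and DMSO controls.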
# Potency means the concentration at half of the fitted maximal effect.
Compound,Potency,"activity, negative = inhibition"
CCCCCCCCCCCCCCNCCO,3.55 µM (active),
C[C@@H]1CN(CCCn2c3ccccc3c3ccccc32)C[C@H](C)N1,12.6 µM (active),
CN(C)C(=S)SC(=S)N(C)C,11.2 µM (active),
CO/N=C1\CN(c2nc3c(cc2F)c(=O)c(C(=O)O)cn3C2CC2)CC1CN (stereo not given),7.94 µM (active),
COc1cc2c(cc1OC)C(=O)C(CC1CCN(Cc3ccccc3)CC1)C2 (stereo not given),,-20.3%
CCOC(=O)COc1ccc2c(C)c(CCN(CC)CC)c(=O)oc2c1Cl,,-17.3%
Clc1ccc2c(c1)CCc1cccnc1C2=C1CCNCC1,10 µM (active),
CCN(CC)CCOc1ccc(C(O)(Cc2ccc(Cl)cc2)c2ccc(C)cc2)cc1 (stereo not given),10 µM (active),
C#C[C@]1(O)CC[C@H]2[C@@H]3CCc4cc(OC5CCCC5)ccc4[C@H]3CC[C@@]21C,,-15.7%
OC(CCN1CCCCC1)(c1ccccc1)c1ccccc1,11.2 µM (active),
CC/C(=C(/CC)c1ccc(O)cc1)c1ccc(O)cc1,,-9.06%
CC(=O)N/N=C/c1ccc([N+](=O)[O-])o1,,-22.6%
O=C(Nc1ccc(Oc2ccc(Cl)cc2)c(Cl)c1)c1cc(I)cc(I)c1O,,-15.6%
CN(C)CC/C=C1\c2ccccc2Sc2ccc(Cl)cc21,11.2 µM (active),
O=c1c(-c2ccccc2)c1-c1ccccc1,7.94 µM (active),
